Molecules are shown by their SMILES. Out of some 39,000 compounds screened, about 3,300 (8.5%) were called active. This excerpt belongs to a sample that is enriched for actives.

This assay relates to HepG2. Put plainly: cytotoxicity call (relative viability < 0.9). The settings on record: 10 µM.
For `Cc1ccc(S[C@]2(C(=O)NC3CC3)CC(=O)N(Cc3cc(C(F)(F)F)cc(C(F)(F)F)c3)[C@@H]2c2ccc(CO)cc2)cc1`, the cytotoxicity call was “inactive”.
Regarding `C[C@@H]1CN([C@H](C)CO)C(=O)Cc2cc(N(C)C)ccc2O[C@@H]1CN(C)S(=O)(=O)c1ccc(Cl)cc1`, the cytotoxicity call was “inactive”.
On to `C[C@@H]1CCCCO[C@H](CN(C)S(=O)(=O)c2ccc(Cl)cc2)[C@@H](C)CN([C@@H](C)CO)C(=O)c2cc(NC(=O)CCC(F)(F)F)ccc2O1`, for which the cytotoxicity call is “inactive”.
The value for `C[C@H](CO)N1C[C@H](C)[C@@H](CN(C)S(=O)(=O)c2ccc(Cl)cc2)OCc2cnnn2CCCC1=O` was “inactive”; that for `C[C@H](CO)N1C[C@H](C)[C@H](CN(C)C(=O)Nc2cccc3ccccc23)Oc2c(NC(=O)Nc3ccc(F)cc3)cccc2C1=O` was “inactive”; that for `C[C@H](CO)N1C[C@H](C)[C@H](CN(C)S(C)(=O)=O)OCCCC[C@H](C)Oc2ccc(NS(C)(=O)=O)cc2C1=O` was “inactive”.
As to `O=C(CS)NCCCCCCNC(=O)[C@@H]1C[C@@H]2C(=O)N3CCC[C@H]3C(=O)N2[C@@H]1c1cccc(OCCO)c1`, the cytotoxicity call is “inactive”.
The value for `C[C@H]1CN([C@@H](C)CO)C(=O)c2c(c3ccccc3n2C)-c2ccccc2CO[C@@H]1CN(C)Cc1ccccc1` was “inactive”; that for `C[C@@H]1CCCCO[C@H](CN(C)Cc2ccccc2)[C@H](C)CN([C@H](C)CO)C(=O)c2cc(NC(=O)Nc3ccc(C(F)(F)F)cc3)ccc2O1` was “active”.
With `CN1CCN(C(=O)C[C@H]2CC[C@@H]3[C@H](COC[C@H](O)CN3S(=O)(=O)c3cccc(Cl)c3)O2)CC1`, the cytotoxicity call was “inactive”.
The value for `C[C@@H]1CCCCO[C@H](CN(C)S(C)(=O)=O)[C@@H](C)CN([C@@H](C)CO)C(=O)c2cc(N(C)C)ccc2O1` was “inactive”.
In the case of `C[C@H]1CN([C@@H](C)CO)C(=O)Cc2cc(NS(=O)(=O)c3ccc(F)cc3)ccc2O[C@H]1CN(C)S(=O)(=O)c1ccccc1`, the cytotoxicity call is “inactive”.
With `Cl.NCCCC(N)C(=O)O` (stereo unspecified), the cytotoxicity call is “active”.
`C[C@@H]1CN([C@@H](C)CO)C(=O)c2cc(NC(=O)Cc3cn(C)c4ccccc34)ccc2O[C@@H]1CN(C)Cc1ccc(-c2ccccc2)cc1`: the cytotoxicity call is “active”.
The value for `Nc1ccc(CCNc2ncnc3c2ncn3[C@@H]2O[C@H](CO)[C@@H](O)[C@H]2O)cc1` was “inactive”; that for `CN(C)CC[C@H](CSc1ccccc1)Nc1ccc(S(=O)(=O)NC(=O)c2ccc(N3CCN(Cc4ccccc4-c4ccc(Cl)cc4)CC3)cc2)cc1[N+](=O)[O-]` was “inactive”.
The value for `CN(C)Cc1cn(CC[C@@H]2CC[C@H](N)[C@@H](CO)O2)nn1` was “inactive”.
The value for `C[C@@H]1CN([C@@H](C)CO)C(=O)c2cccc(NC(=O)C3CCCCC3)c2O[C@H]1CN(C)S(=O)(=O)c1cn(C)cn1` was “inactive”; that for `C[C@H](CO)N1C[C@H](C)[C@H](CN(C)C(=O)Nc2ccc(C(F)(F)F)cc2)Oc2ccc(NC(=O)Cc3ccccc3)cc2C1=O` was “active”; that for `COc1ccc(C#Cc2ccc([C@H]3[C@H](CO)N4CCCCN(S(=O)(=O)c5cn(C)cn5)C[C@@H]34)cc2)cc1` was “inactive”.
As for `Cc1ccc(S(=O)(=O)Nc2cccc3c2O[C@@H](CN(C)C(=O)Nc2cccc4ccccc24)[C@@H](C)CN([C@H](C)CO)C3=O)cc1`, the cytotoxicity call was “inactive”.
For the compound `O=C(Nc1ccc(C(F)(F)F)cc1)Nc1ccc2c(c1)[C@H]1C[C@@H](CC(=O)N3CCc4ccccc4C3)O[C@H](CO)[C@H]1O2`, the cytotoxicity call is “active”.
Consider `Nc1nc(F)nc2c1ncn2[C@@H]1O[C@H](CO)[C@@H](O)[C@H]1O`, for which the cytotoxicity call is “active”.
For the compound `C[C@@H]1CCCCO[C@@H](CN(C)Cc2ccc(C(F)(F)F)cc2)[C@@H](C)CN([C@@H](C)CO)C(=O)c2cc(NC(=O)NC3CCCCC3)ccc2O1`, the cytotoxicity call was “active”.
The value for `C[C@H](CO)N1C[C@H](C)[C@@H](CN(C)S(=O)(=O)c2cccs2)Oc2c(NC(=O)CCCN(C)C)cccc2C1=O` was “inactive”.
`C[C@@H]1CC[C@@]2(OC1)O[C@H]1C[C@H]3[C@H]4C[C@@H](O)[C@H]5C[C@@H](O[C@@H]6O[C@H](CO)[C@H](O[C@@H]7O[C@H](CO)[C@@H](O)[C@H](O[C@@H]8OC[C@@H](O)[C@H](O)[C@H]8O)[C@H]7O[C@@H]7O[C@H](CO)[C@@H](O)[C@H](O)[C@H]7O)[C@H](O)[C@H]6O)CC[C@]5(C)[C@@H]4CC[C@]3(C)[C@H]1[C@@H]2C`: the cytotoxicity call was “active”.
On to `CC(C)CNC(=O)[C@@]1(c2ccc([N+](=O)[O-])cc2)CC(=O)N(CC23CC4CC(CC(C4)C2)C3)[C@@H]1c1ccc(CO)cc1I`, for which the cytotoxicity call is “inactive”.
`C#Cc1cnc(OC)cn1`: the cytotoxicity call is “inactive”.
The value for `C[C@@H](O)[C@H](N)C(=O)N[C@@H](CCCCN)C(=O)N1CCC[C@H]1C(=O)N[C@@H](CCCNC(=N)N)C(=O)O` was “inactive”; that for `CC1C2CCC3C4CC=C5CC(N(C)C)CCC5(C)C4CCC32CN1C` (stereo unspecified) was “active”; that for `C[C@@H]1CC[C@@]2(OC1)O[C@H]1C[C@H]3[C@H]4C[C@@H](O)[C@H]5C[C@@H](O[C@@H]6O[C@H](CO)[C@H](O[C@@H]7O[C@H](CO)[C@@H](O)[C@H](O[C@@H]8OC[C@@H](O)[C@H](O)[C@H]8O)[C@H]7O[C@@H]7O[C@H](CO)[C@@H](O[C@@H]8O[C@H](CO)[C@@H](O)[C@H](O)[C@H]8O)[C@H](O)[C@H]7O)[C@H](O)[C@H]6O)[C@H](O)C[C@]5(C)[C@@H]4CC[C@]3(C)[C@H]1[C@@H]2C` was “active”.
The value for `COC(=O)CCC(C)C1CCC2C3CCC4CC(O)CCC4(C)C3CC(O)C12C` (stereo unspecified) was “inactive”.
Take `CO[C@@H]1CN(C)C(=O)c2ccc(NC(=O)NC(C)C)cc2OC[C@H](C)N(Cc2ccc(-c3ccccn3)cc2)C[C@@H]1C`: the cytotoxicity call is “inactive”.
Turning to `CNCc1nc(C)no1`, the cytotoxicity call is “inactive”.
For `C[C@H](CO)N1C[C@H](C)[C@@H](CN(C)S(=O)(=O)c2ccc(Cl)cc2)Oc2ccc(NS(C)(=O)=O)cc2CC1=O`, the cytotoxicity call was “inactive”.
For the compound `C[C@@H]1CCCCO[C@@H](CN(C)S(=O)(=O)c2ccc(F)cc2)[C@H](C)CN([C@H](C)CO)C(=O)c2cc(NC(=O)Cc3ccccc3)ccc2O1`, the cytotoxicity call is “inactive”.
The value for `COc1ccc(S(=O)(=O)N(C)C[C@@H]2Oc3c(NC(=O)c4cc(C)nn4C)cccc3C(=O)N([C@@H](C)CO)C[C@H]2C)cc1` was “inactive”; that for `CO[C@H](C(=O)N(C)C[C@H]1OCc2ccccc2-c2c(n(C)c3ccccc23)C(=O)N([C@@H](C)CO)C[C@@H]1C)c1ccccc1` was “inactive”; that for `CN(Cc1cc(Br)cc(Br)c1N)C1CCCCC1.Cl` was “inactive”.
Consider `C[C@H]1CN([C@@H](C)CO)C(=O)c2cccc(NC(=O)CCCCCC(=O)Nc3ccccc3N)c2O[C@@H]1CN(C)Cc1ccc(-c2ccccc2)cc1`, for which the cytotoxicity call is “inactive”.
Take `Cc1noc(C)c1S(=O)(=O)N(C)C[C@H]1OCCCC[C@H](C)Oc2ccc(NC(=O)Nc3cccc4ccccc34)cc2C(=O)N([C@H](C)CO)C[C@H]1C`: the cytotoxicity call was “inactive”.
In the case of `O=C(C[C@@H]1C[C@H]2c3cc(NC(=O)Cc4ccncc4)ccc3O[C@H]2[C@H](CO)O1)NCCN1CCCCC1`, the cytotoxicity call was “inactive”.
With `CC(CCC(=O)O)C1CCC2C3CCC4CC(O)CCC4(C)C3CCC12C` (stereo unspecified), the cytotoxicity call is “inactive”.
The value for `CC[C@@H](O)C[C@H]1CC[C@H]([C@@H](C)C(=O)O[C@@H](C)C[C@H]2CC[C@H]([C@@H](C)C(=O)O[C@@H](C)C[C@H]3CC[C@H]([C@@H](C)C(=O)O[C@@H](C)C[C@H]4CC[C@H]([C@@H](C)C(=O)O)O4)O3)O2)O1` was “active”.
Turning to `COc1ccc(NC(=O)Nc2ccc3c(c2)C(=O)N([C@@H](C)CO)C[C@@H](C)[C@@H](CN(C)Cc2ccc(Cl)c(Cl)c2)OCCCC[C@@H](C)O3)cc1`, the cytotoxicity call is “active”.
The value for `COc1ccc(NC(=O)Nc2ccc3c(c2)C(=O)N([C@@H](C)CO)C[C@H](C)[C@H](CN(C)Cc2ccc(Cl)c(Cl)c2)O3)cc1` was “active”.
For `CC/C(=C\C(=N\O)C(N)=O)[C@@H](C)[N+](=O)[O-]`, the cytotoxicity call is “inactive”.
Consider `COc1ccc(CN(C)C[C@H]2OCCCC[C@@H](C)Oc3ccc(NC(=O)Nc4ccc5c(c4)OCO5)cc3C(=O)N([C@H](C)CO)C[C@@H]2C)cc1`, for which the cytotoxicity call was “inactive”.
As for `CCC(=O)OC1C2CC3=C4CC(=O)OC(c5ccoc5)C4(C)CCC3C(C)(C2=O)C(CC(=O)OC)C1(C)C` (stereo unspecified), the cytotoxicity call is “inactive”.
The value for `C[C@H](CO)N1C[C@H](C)[C@@H](CN(C)C(=O)Nc2ccc(F)cc2)Oc2c(NC(=O)c3nc4ccccc4s3)cccc2C1=O` was “inactive”; that for `COCC(=O)N1CC[C@]2(CC1)CN([C@H](CO)c1c2c2ccc(cc2n1C)OC)C(=O)CN1CCOCC1` was “inactive”.
The value for `CC(C)CC#Cc1ccc2c(c1)O[C@@H](CN(C)C(=O)C1CCOCC1)[C@H](C)CN([C@H](C)CO)S2(=O)=O` was “inactive”; that for `C[C@@H]1CN([C@@H](C)CO)C(=O)c2cc(C#CCN(C)C)cnc2O[C@H]1CN(C)S(=O)(=O)c1cn(C)cn1` was “inactive”; that for `C[C@@H]1CN([C@H](C)CO)C(=O)Cc2cc(NC(=O)CCCCCC(=O)Nc3ccccc3N)ccc2O[C@H]1CN(C)C(=O)Nc1ccccc1` was “inactive”.
In the case of `C[C@H]1CN([C@@H](C)CO)C(=O)Cc2cc(NC(=O)CCN3CCOCC3)ccc2O[C@H]1CN(C)Cc1ccc(C(=O)O)cc1`, the cytotoxicity call is “inactive”.
On to `C[C@@H]1CN([C@H](C)CO)C(=O)Cc2cc(NS(=O)(=O)c3ccccc3)ccc2O[C@@H]1CN(C)S(=O)(=O)c1cccs1`, for which the cytotoxicity call is “inactive”.

The values are drawn from the antibiotic and cytotoxicity screens of Wong et al. (2023).
